According to PubChem BioAssay (Tox21):
“And” between values parts separate entries of the source, which are not always exact repeats. Identical values can stand only once. Records with an inconclusive call do not appear. Entries that show only a call come without a potency. A structure can be active in one record and inactive in another. The source made the active and inactive calls. Calls follow the shape of the dose curve; as a rule, active = well fitted curve in the direction sought with a large enough effect in the repeat runs; inconclusive = weak or mixed curves; inactive = no such curve, though single readings can be large; an effect the other way counts as inactive or inconclusive.

Experiment: qHTS assay to identify small molecule agonists of the sonic hedgehog signaling (Shh) pathway - cell viability counter screen (AID 1259366); also: nearly all actives have a fitted effect of over 50% in size
Settings: NIH/3T3 Gli1-Luc viability, CellTiter-Fluor, 24 h; series mostly up to 92.4 µM; viability change, negative = cytotoxic: at the top concentration
In short: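 After a 4hr attachment at 37C, NIH/3T3 cells bearing an integrated Gli1-driven luciferase reporter were dosed with compounds. Treatment lasted 24hr, with the final hour including CellTiter-Fluor for a fluorescence viability measurement.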
Potency is read from the fitted curve at half-maximal effect.

| Compound | Potency | viability change, negative = cytotoxic |
| --- | --- | --- |
| N#CCCCCC#N | inactive |  |
| COP(=S)(OC)Oc1ccc(S(=O)(=O)N(C)C)cc1 | inactive |  |
| N#Cc1c(Cl)c(Cl)c(Cl)c(C#N)c1Cl | 2.13 µM (active) and 3.86 µM (active) |  |
| C[C@]12CC[C@H]3[C@@H](CCC4=CC(=O)CC[C@@H]43)[C@@H]1CC[C@@H]2O | inactive |  |
| COc1ccc(CO)cc1 | inactive |  |
| CCC(=O)Nc1ccc(Cl)c(Cl)c1 | inactive |  |
| NN=C(N)N | inactive |  |
| OC(c1ccc(Cl)cc1)(c1cncnc1)c1ccccc1Cl (stereo not given) | inactive |  |
| Cl | inactive |  |
| CC(C)(c1ccccc1)c1ccc(O)c(C(C)(C)c2ccccc2)c1 | 60.6 µM (active) and 54.5 µM (active) |  |
| CC(C)(c1ccccc1)c1ccc(O)cc1 | 60.6 µM (active) |  |
| COP(=O)(NC(C)=O)SC (stereo not given) | inactive |  |
| COC(=O)Nc1nc2ccccc2[nH]1 | inactive |  |
| CC(O)CN(CC(C)O)CC(C)O (stereo not given) | inactive |  |
| CCCCSP(=O)(SCCCC)SCCCC | inactive |  |
| O=P(OCCCl)(OCCCl)OCCCl | inactive |  |
| CCOS(=O)(=O)OCC | inactive |  |
| CC(C)(O)C#N | inactive |  |
| CS(=O)(=O)NC(=O)c1cc(Oc2ccc(C(F)(F)F)cc2Cl)ccc1[N+](=O)[O-] | inactive |  |

| Compound | Potency | viability change, negative = cytotoxic |
| --- | --- | --- |
| Nc1ccc([N+](=O)[O-])cc1N | 30.6 µM (active) and 24.3 µM (active) |  |
| Oc1ccc(Cl)cc1Cc1ccccc1 | 55.1 µM (active) and inactive |  |
| CCC1(c2ccc(N)cc2)CCC(=O)NC1=O (stereo not given) | inactive |  |
| NC(=O)CN1CCCC1=O | inactive |  |
| COc1ccc(C=O)cc1OC |  | 0.168% (inactive) |
| O=C(O)c1nn(Cc2ccc(Cl)cc2Cl)c2ccccc12 | inactive |  |
| Brc1ccc(Br)cc1 | inactive |  |
| [CH3][Sn]([Cl])([Cl])[Cl] | inactive |  |
| O=C1C(Cl)=C(Cl)C(=O)c2ccccc21 | 4.34 µM (active) |  |
| N#Cc1nn(-c2c(Cl)cc(C(F)(F)F)cc2Cl)c(N)c1S(=O)C(F)(F)F (stereo not given) |  | 9.27% [at 42.5 µM] (inactive) |
| O=S(=O)(O)C(F)(F)C(F)(F)C(F)(F)C(F)(F)C(F)(F)C(F)(F)C(F)(F)C(F)(F)F | inactive |  |
| CCCCOCC1CO1 (stereo not given) | inactive |  |
| ClCC(Cl)CCl | inactive |  |
| O=C1Nc2ccc(Cl)cc2C(c2ccccc2)=NC1O (stereo not given) | inactive |  |
| ClC(Cl)(Cl)Br | inactive |  |
| CC1=C(C(=O)Nc2ccccc2)SCCO1 | inactive |  |
| Clc1ccccc1-c1nnc(-c2ccccc2Cl)nn1 | inactive |  |
| CC1CC(=O)O1 (stereo not given) | inactive |  |
| CCOP(=O)(OCC)OCC | inactive |  |

Experiment: qHTS assay to identify small molecule antagonists of the sonic hedgehog signaling (Shh) pathway - cell viability counter screen (AID 1259367); also: nearly all actives have a fitted effect of over 55% in size
Settings: NIH/3T3 Gli1-Luc viability, CellTiter-Fluor, 24 h; series mostly up to 92.4 µM; viability change, negative = cytotoxic: at the top concentration
In short: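 NIH/3T3-derived Gli1-Luc reporter cells, 2,000/well, plated 4 hr before compound addition, then stimulated with conditioned medium for 24 hr at 37C. Viability measured in the same wells by CellTiter-Fluor fluorescence, reagent added at 23 hr for 1 hr.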

| Compound | Potency | viability change, negative = cytotoxic |
| --- | --- | --- |
| N#CCCCCC#N | inactive |  |
| COP(=S)(OC)Oc1ccc(S(=O)(=O)N(C)C)cc1 | inactive |  |
| N#Cc1c(Cl)c(Cl)c(Cl)c(C#N)c1Cl | 2.39 µM (active) and 6.86 µM (active) |  |
| C[C@]12CC[C@H]3[C@@H](CCC4=CC(=O)CC[C@@H]43)[C@@H]1CC[C@@H]2O |  | 0.601% [at 42.5 µM] (inactive) |
| COc1ccc(CO)cc1 | inactive |  |
| CCC(=O)Nc1ccc(Cl)c(Cl)c1 | inactive |  |
| NN=C(N)N | inactive |  |
| OC(c1ccc(Cl)cc1)(c1cncnc1)c1ccccc1Cl (stereo not given) |  | -25.9% (inactive) |
| Cl | inactive |  |
| CC(C)(c1ccccc1)c1ccc(O)c(C(C)(C)c2ccccc2)c1 | 60.6 µM (active) and 43.3 µM (active) |  |
| COP(=O)(NC(C)=O)SC (stereo not given) | 68.7 µM (active) and inactive |  |
| COC(=O)Nc1nc2ccccc2[nH]1 | inactive |  |
| CC(O)CN(CC(C)O)CC(C)O (stereo not given) | inactive |  |
| CCCCSP(=O)(SCCCC)SCCCC | inactive |  |
| O=P(OCCCl)(OCCCl)OCCCl | inactive |  |
| CCOS(=O)(=O)OCC | inactive |  |
| CC(C)(O)C#N | inactive |  |
| CS(=O)(=O)NC(=O)c1cc(Oc2ccc(C(F)(F)F)cc2Cl)ccc1[N+](=O)[O-] | inactive |  |
| Nc1ccc([N+](=O)[O-])cc1N | 12.2 µM (active) and 19.3 µM (active) |  |

| Compound | Potency | viability change, negative = cytotoxic |
| --- | --- | --- |
| Oc1ccc(Cl)cc1Cc1ccccc1 |  | -19.6% [at 42.5 µM] (inactive) |
| CCC1(c2ccc(N)cc2)CCC(=O)NC1=O (stereo not given) | inactive |  |
| NC(=O)CN1CCCC1=O | inactive |  |
| COc1ccc(C=O)cc1OC |  | -3.48% (inactive) |
| O=C(O)c1nn(Cc2ccc(Cl)cc2Cl)c2ccccc12 | inactive |  |
| Brc1ccc(Br)cc1 | inactive |  |
| [CH3][Sn]([Cl])([Cl])[Cl] | inactive |  |
| O=C1C(Cl)=C(Cl)C(=O)c2ccccc21 | 4.87 µM (active) |  |
| N#Cc1nn(-c2c(Cl)cc(C(F)(F)F)cc2Cl)c(N)c1S(=O)C(F)(F)F (stereo not given) |  | -11.9% [at 42.5 µM] (inactive) |
| O=S(=O)(O)C(F)(F)C(F)(F)C(F)(F)C(F)(F)C(F)(F)C(F)(F)C(F)(F)C(F)(F)F |  | -7.09% (inactive) |
| CCCCOCC1CO1 (stereo not given) | inactive |  |
| ClCC(Cl)CCl | inactive |  |
| O=C1Nc2ccc(Cl)cc2C(c2ccccc2)=NC1O (stereo not given) | inactive |  |
| ClC(Cl)(Cl)Br | inactive |  |
| CC1=C(C(=O)Nc2ccccc2)SCCO1 | inactive |  |
| Clc1ccccc1-c1nnc(-c2ccccc2Cl)nn1 | inactive |  |
| CC1CC(=O)O1 (stereo not given) | inactive |  |
| CCOP(=O)(OCC)OCC | inactive |  |
